In PubChem BioAssay (Tox21):
Several values for one entry are separate records, joined by “and”; a condition that tells them apart may be missing. Identical values can stand only once. Results filed as inconclusive are left out. Entries that show only a call come without a potency. Activity calls are given as the source filed them. Unless noted, the call rests on the fitted dose curve; in most records, active means well fitted curve in the direction sought with a large enough effect in the repeat runs; inconclusive means weak or mixed curves; inactive means no such curve, though single readings can be large; an effect the other way counts as inactive or inconclusive.

Legend:
[1] = biological target: Thyrotropin receptor (Homo sapiens) (UniProt P16473); experiment: qHTS assay to identify small molecule antagonists of the thyroid stimulating hormone receptor (TSHR) signaling pathway (AID 1259385; calls by dose curve; further: nearly all actives have a fitted effect of over 20% in size)
Chain of Thyrotropin receptor (Homo sapiens) (P16473 whole entry, looked up): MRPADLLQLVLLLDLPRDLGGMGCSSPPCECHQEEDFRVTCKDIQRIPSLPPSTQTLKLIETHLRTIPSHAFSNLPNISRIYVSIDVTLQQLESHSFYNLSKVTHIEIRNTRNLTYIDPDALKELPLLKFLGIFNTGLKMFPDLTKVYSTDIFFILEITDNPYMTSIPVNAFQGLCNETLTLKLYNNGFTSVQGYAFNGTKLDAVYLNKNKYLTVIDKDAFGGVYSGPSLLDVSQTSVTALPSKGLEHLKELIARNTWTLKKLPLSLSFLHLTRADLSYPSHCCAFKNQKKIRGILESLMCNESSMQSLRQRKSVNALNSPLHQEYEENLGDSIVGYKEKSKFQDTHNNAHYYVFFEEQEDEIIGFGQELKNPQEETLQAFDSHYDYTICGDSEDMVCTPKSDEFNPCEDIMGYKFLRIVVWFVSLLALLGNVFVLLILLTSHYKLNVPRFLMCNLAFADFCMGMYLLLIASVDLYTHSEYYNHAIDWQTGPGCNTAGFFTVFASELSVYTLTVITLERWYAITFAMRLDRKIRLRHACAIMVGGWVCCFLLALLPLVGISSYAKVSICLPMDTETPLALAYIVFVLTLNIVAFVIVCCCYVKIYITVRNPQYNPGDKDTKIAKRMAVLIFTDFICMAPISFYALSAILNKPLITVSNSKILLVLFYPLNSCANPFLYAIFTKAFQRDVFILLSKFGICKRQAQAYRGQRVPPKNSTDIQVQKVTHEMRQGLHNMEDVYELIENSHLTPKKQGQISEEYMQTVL
Procedure, shortened: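 TSHR-HEK293 cells were plated and held 18 h at 37C/5% CO2, then given compound plus Ro20-1724 and stimulated with TSH at 1.5 ng/mL final. After 30 min at room temperature, cAMP was detected with cAMP-d2/anti-cAMP-cryptate (1 h) by fluorescence.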

[2] = biological target: Progesterone receptor (Homo sapiens) (UniProt P06401); experiment: qHTS assay to identify small molecule agonists of the progesterone receptor (PR) signaling pathway (AID 1346784; calls by dose curve; further: nearly all actives have a fitted effect of over 30% in size)
Chain of Progesterone receptor (Homo sapiens) (P06401 whole entry, looked up): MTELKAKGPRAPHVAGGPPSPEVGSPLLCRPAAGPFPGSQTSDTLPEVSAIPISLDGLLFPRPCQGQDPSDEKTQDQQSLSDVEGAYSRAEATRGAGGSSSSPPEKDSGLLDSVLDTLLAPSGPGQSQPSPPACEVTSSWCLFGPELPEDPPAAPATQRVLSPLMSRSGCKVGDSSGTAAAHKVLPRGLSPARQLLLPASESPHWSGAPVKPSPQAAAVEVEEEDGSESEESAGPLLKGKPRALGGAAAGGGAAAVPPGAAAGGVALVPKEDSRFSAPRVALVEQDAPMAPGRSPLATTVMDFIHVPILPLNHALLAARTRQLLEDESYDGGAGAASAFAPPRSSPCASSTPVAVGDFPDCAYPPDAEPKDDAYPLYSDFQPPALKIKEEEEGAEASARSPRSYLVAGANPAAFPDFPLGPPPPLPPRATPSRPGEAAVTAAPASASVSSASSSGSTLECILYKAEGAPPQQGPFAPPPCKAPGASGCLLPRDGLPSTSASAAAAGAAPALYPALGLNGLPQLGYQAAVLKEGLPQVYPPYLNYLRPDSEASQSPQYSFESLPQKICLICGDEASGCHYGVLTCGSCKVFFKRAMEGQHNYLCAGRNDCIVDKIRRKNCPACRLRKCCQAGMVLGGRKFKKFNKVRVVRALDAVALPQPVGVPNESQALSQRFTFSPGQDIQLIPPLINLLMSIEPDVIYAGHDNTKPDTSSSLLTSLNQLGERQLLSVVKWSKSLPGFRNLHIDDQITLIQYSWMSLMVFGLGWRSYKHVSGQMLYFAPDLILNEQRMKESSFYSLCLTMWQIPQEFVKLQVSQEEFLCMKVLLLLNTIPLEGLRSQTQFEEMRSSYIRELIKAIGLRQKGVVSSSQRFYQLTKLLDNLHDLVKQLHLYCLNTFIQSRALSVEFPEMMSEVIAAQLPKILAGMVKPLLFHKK
Procedure, shortened: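 Seed PR-UAS-bla HEK 293T cells (2% charcoal-stripped FBS), incubate 6 hr at 37C; add compounds in DMSO, 16 hr at 37C; add LiveBLAzer B/G substrate, 2 hr RT; read fluorescence intensity.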

[3] = biological target: Progesterone receptor (Homo sapiens) (UniProt P06401); experiment: qHTS assay to identify small molecule antagonists of the progesterone receptor (PR) signaling pathway (AID 1346795; active means well fitted inhibition curve with a large enough effect in the signal ratio in the repeat runs, not every such curve was filed as active; the % refers to the signal ratio; further: potency means the concentration at half of the fitted maximal effect)
Procedure, shortened: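 Screening used a GripTite HEK293T line with PR-responsive UAS-beta-lactamase. Cells were challenged with compound in the presence of 1 nM R5020 final for 16 hr at 37C; B/G FRET substrate, 2 hr room temperature, fluorescence.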

[4] = qHTS assay to identify small molecule antagonists of the progesterone receptor (PR) signaling pathway - cell viability counter screen (AID 1346798); further: series mostly up to about 92 µM; nearly all actives have a fitted effect of over 50% in size
Procedure, shortened: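 Measures cytotoxicity in parallel with the PR antagonist reporter read: HEK293T PR-UAS-bla cells get compound and R5020 for 16 hr, and remaining viable cells are quantified by CellTiter-Glo luminescence.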

[5] = qHTS assay to identify small molecule agonists of the progesterone receptor (PR) signaling pathway - cell viability counter screen (AID 1346799; calls by dose curve; further: nearly all actives have a fitted effect of over 45% in size)
Procedure, shortened: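 Using the same plates as the PR reporter screen, HEK293T PR-UAS-bla cells received compounds for 16 hr at 37C and were then lysed with CellTiter-Glo; luminescence was read 30 min later at room temperature.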

[6] = qHTS assay to identify small molecule antagonists of the TGF-beta/Smad signaling pathway - cell viability counter screen (AID 1346824); further: nearly all actives have a fitted effect of over 50% in size
Procedure, shortened: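 SBE-bla HEK 293T cells were plated overnight at 37 C, then given compounds in DMSO plus TGF-beta1 (added as 0.25 ng/mL solution) for 5 hr. After the bla read, CellTiter-Glo was added to the same wells and luminescence read after 30 min at room temperature.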

[7] = qHTS assay to identify small molecule agonists of the TGF-beta/Smad signaling pathway - cell viability counter screen (AID 1346829); further: top concentration of the series differs between compounds; nearly all actives have a fitted effect of over 45% in size
Procedure, shortened: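 SBE-bla HEK 293T cells plated overnight, compound exposure 5 hr at 37 C. Viability read in the same wells by CellTiter-Glo luminescence after 30 min at room temperature, following the beta-lactamase read.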

[8] = qHTS assay to identify small molecule agonists of the TGF-beta/Smad signaling pathway (AID 1346859; active means well fitted activation curve with a large enough effect in the signal ratio in the repeat runs, not every such curve was filed as active; the % refers to the signal ratio; further: series mostly up to about 77 µM)
Procedure, shortened: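 Beta-lactamase reporter activity downstream of Smad binding elements was measured in stably transfected HEK 293T cells; compounds were incubated for 5 hr, substrate for 2 hr at room temperature.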

[9] = biological target: Thyrotropin-releasing hormone receptor (Homo sapiens) (UniProt P34981); experiment: qHTS assay to identify small molecule antagonists of the thyrotropin-releasing hormone receptor (TRHR) signaling pathway (AID 1346877; active means well fitted inhibition curve with a large enough effect in the repeat runs, not every such curve was filed as active; further: series mostly up to about 51 µM)
Chain of Thyrotropin-releasing hormone receptor (Homo sapiens) (P34981 whole entry, looked up): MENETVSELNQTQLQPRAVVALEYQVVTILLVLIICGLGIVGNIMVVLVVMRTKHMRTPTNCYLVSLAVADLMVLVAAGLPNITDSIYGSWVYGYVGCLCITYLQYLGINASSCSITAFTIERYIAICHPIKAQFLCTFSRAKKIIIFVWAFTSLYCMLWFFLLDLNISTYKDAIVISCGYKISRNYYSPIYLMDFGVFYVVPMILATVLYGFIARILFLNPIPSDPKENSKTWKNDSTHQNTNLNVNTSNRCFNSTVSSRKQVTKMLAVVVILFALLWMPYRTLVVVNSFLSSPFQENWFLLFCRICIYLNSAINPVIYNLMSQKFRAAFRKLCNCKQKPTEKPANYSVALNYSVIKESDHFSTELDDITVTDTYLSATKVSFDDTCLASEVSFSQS
Procedure, shortened: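 In this cell-based calcium flux format, HEK293 cells expressing TRHR received test compound for 5 min before the agonist TRH (1 nM final). Dye loading lasted 2 h at 37 °C.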

SMILES	outcome [1]	Potency [2]	Potency [3]	Potency [4]	outcome [5]	Potency [6]	Potency [7]	outcome [8]	outcome [9]
CNCC(O)c1ccc(O)cc1 (stereo not drawn)	inactive	inactive	inactive	inactive	inactive	inactive	inactive	inactive	inactive
FC(F)(F)c1ccc(Cl)cc1		inactive	inactive	inactive	inactive	inactive	inactive	inactive	inactive
O=S(=O)(O)OOS(=O)(=O)O		inactive	inactive	inactive	inactive	inactive	inactive	inactive	inactive
COc1nc(NC(C)C)nc(NC(C)C)n1		inactive	inactive	inactive	inactive	inactive	inactive	inactive	inactive
Cc1ccccc1N		inactive	inactive	inactive	inactive	inactive	inactive	inactive	
CC(C)CCCCCCOC(=O)c1ccccc1C(=O)OCCCCCCC(C)C		inactive	inactive	inactive	inactive	inactive	inactive	inactive	inactive
ClCCOCCCl		inactive	inactive	inactive	inactive	inactive	inactive	inactive	inactive
Cc1ccc(O)c(C)c1		inactive	inactive	inactive	inactive	inactive	inactive	inactive	inactive
CCCCC(CC)C(=O)Cl (stereo not drawn)		inactive	inactive	inactive	inactive	inactive	inactive	inactive	inactive
[N-]=[N+]=CC(=O)OC[C@H](N)C(=O)O		inactive	inactive	inactive	inactive	inactive	inactive	inactive	
Cc1ccc(N=C=O)cc1N=C=O		inactive	inactive	inactive	inactive	inactive	inactive	inactive	inactive
O=C(O)Cc1ccccc1		inactive	inactive	inactive	inactive	inactive	inactive	inactive	inactive
CNC(=O)O/N=C/C(C)(C)SC		inactive	inactive	inactive	inactive	inactive	inactive	inactive	inactive
CN(C)CCC#N		inactive	inactive	inactive	inactive	inactive	inactive	inactive	inactive
O=[N+]([O-])c1ccc(Cl)cc1		inactive	inactive	inactive	inactive	inactive	inactive	inactive	inactive
Nc1cccc(Cl)c1		inactive	inactive	inactive	inactive	inactive	inactive	inactive	

SMILES	outcome [1]	Potency [2]	Potency [3]	Potency [4]	outcome [5]	Potency [6]	Potency [7]	outcome [8]	outcome [9]
CCOc1ccc(N)cc1		inactive	inactive	inactive	inactive	inactive	inactive	inactive	inactive
OC[C@@H](O)[C@H]1O[C@@H]2O[C@H](C(Cl)(Cl)Cl)O[C@@H]2[C@H]1O		inactive	inactive	inactive	inactive	inactive	inactive	inactive	inactive
O=[N+]([O-])c1cc([As](=O)(O)O)ccc1O		inactive	inactive	inactive	inactive	inactive	inactive	inactive	inactive
N#Cc1ccccn1		inactive	inactive	inactive	inactive	inactive	inactive	inactive	inactive
CCCOC(=O)c1ccccc1C(=O)OCCC		inactive	inactive	inactive	inactive	inactive	inactive	inactive	inactive
CNc1cnn(-c2cccc(C(F)(F)F)c2)c(=O)c1Cl		inactive	inactive	inactive	inactive	inactive	inactive	inactive	inactive
Nc1ncc([N+](=O)[O-])s1		inactive	inactive	inactive	inactive	inactive	inactive	inactive	
Cc1cccc(C)c1NC(=O)CN1CCCC1=O		inactive	inactive	inactive	inactive	inactive	inactive	inactive	inactive
CC12CC1(C)C(=O)N(c1cc(Cl)cc(Cl)c1)C2=O (stereo not drawn)		inactive		inactive	inactive	inactive	inactive	inactive	inactive
Clc1cnc(Oc2ccc(Oc3ncc(Cl)cc3Cl)cc2)c(Cl)c1		inactive	inactive	inactive	inactive	inactive	inactive	inactive	
CCNc1nc(Cl)nc(NC(C)C)n1		inactive	inactive	inactive	inactive	inactive	inactive	inactive	inactive
C/C=C/c1ccc2c(c1)OCO2		inactive	inactive	inactive	inactive	inactive	inactive	inactive	
O=C(O)C1C(C(=O)O)C2(Cl)C(Cl)=C(Cl)C1(Cl)C2(Cl)Cl (stereo not drawn)		inactive	inactive	inactive	inactive	inactive	inactive	inactive	
Nc1ccc([As](=O)(O)O)cc1		inactive	inactive	inactive	inactive	inactive	inactive	inactive	inactive
COc1cc(-c2ccc(N)c(OC)c2)ccc1N		inactive	48.8 µM (active) and 27.3 µM (active) and 46.3 µM (active)		inactive	inactive	inactive	inactive	inactive
OCCCCO		inactive	inactive	inactive	inactive	inactive	inactive	inactive	inactive
